Measured values: PubChem BioAssay (NCI)
“And” between values parts separate entries of the source, which are not always exact repeats. Equal entries are not always repeated. This is part of a sample that, as a whole, favours compounds with a hit. Of some 83,000 tested, about 20% had one in any assay.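 Percent growth is the endpoint: 0 to 100 indicates growth inhibition (40 means 60% inhibition), 0 means no net growth, and negative values indicate cell death.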 The source made the active and inactive calls. How the source made its calls: active means growth percent below 10; inactive means the rest.

Assays:
Assay in all cases: NCI-60 one-dose screen, 48 h (100 = growth as untreated, 0 = no growth, -100 = all killed)
Settings in all cases: 10 µM
SK-MEL-2 melanoma = test system: SK-MEL-2 melanoma
EKVX NSCLC = test system: EKVX NSCLC
SN12C renal = test system: SN12C renal
UO-31 renal = test system: UO-31 renal
TK-10 renal = test system: TK-10 renal
ACHN renal = test system: ACHN renal
A498 renal = test system: A498 renal
CCRF-CEM leukemia = test system: CCRF-CEM leukemia
MOLT-4 leukemia = test system: MOLT-4 leukemia
CAKI-1 renal = test system: CAKI-1 renal

Measured: growth

O=C(/C=C/c1cccnc1)c1ccccc1
inactive: SK-MEL-2 melanoma 94.2% | EKVX NSCLC 103% | SN12C renal 100% | UO-31 renal 84.1% | TK-10 renal 93.9% | ACHN renal 79.8% | A498 renal 89.7% | CCRF-CEM leukemia 41.3% | MOLT-4 leukemia 82.3%

OCC(O)C(O)C(O)C(/C=N/Nc1ccccc1)=N/Nc1ccccc1 (stereo not drawn)
inactive: SK-MEL-2 melanoma 121% | SN12C renal 95.9% | UO-31 renal 61.1% | TK-10 renal 91.8% | ACHN renal 67.5% | CAKI-1 renal 78% | A498 renal 43.9% | CCRF-CEM leukemia 75.4% | MOLT-4 leukemia 101%

CCCCCC(C)c1ccc(O)c(C)c1 (stereo not drawn)
inactive: SK-MEL-2 melanoma 104% | EKVX NSCLC 108% | UO-31 renal 83.5% | TK-10 renal 107% | ACHN renal 101% | CAKI-1 renal 103% | A498 renal 81.9% | MOLT-4 leukemia 93%

Cc1nc(N=C(N)N)nc2ccc3ccccc3c12
active: SK-MEL-2 melanoma -19% | SN12C renal -22.6% | UO-31 renal 5.39% | TK-10 renal 3.86% | CCRF-CEM leukemia -25.9% | MOLT-4 leukemia -28.2%
inactive: ACHN renal 15.1% | CAKI-1 renal 75.2% | A498 renal 32.9%

OCC1OC(n2cnc3c(=S)nc[nH]c32)C(O)C1O (stereo not drawn)
inactive: SK-MEL-2 melanoma 100% and 57.6% | EKVX NSCLC 106% and 119% | SN12C renal 95.1% and 82.5% | UO-31 renal 93.9% and 50.5% | TK-10 renal 97.9% and 40.7% | ACHN renal 103% and 32.9% | CAKI-1 renal 104% and 18% | A498 renal 105% and 119% | CCRF-CEM leukemia 107% and 32.7% | MOLT-4 leukemia 120% and 35.7%

O=C1C=C(O)c2ccccc2C1=O.[Ag]
inactive: SN12C renal 103% | UO-31 renal 82.9% | TK-10 renal 157% | ACHN renal 95.2% | CAKI-1 renal 94.4% | A498 renal 93.3% | CCRF-CEM leukemia 101% | MOLT-4 leukemia 105%
